# Source: PMC7862700, “An all-to-all approach to the identification of sequence-specific readers for epigenetic DNA modifications on cytosine”
# Experiments:
# Test in all cases: DAPPL (digital affinity profiling via proximity ligation, sequencing); 10 mM Tris-HCl pH 7.5, 50 mM NaCl, 1 mM DTT, 4% glycerol, room temperature, 30 min; GST-TFs on glutathione beads, 16-mer random dsDNA library, 0.1% formaldehyde crosslink after washing; high values mean tight binding
# [1] = target: T1, FEV (Homo sapiens, UniProt Q99581 1-238); details: protein: recombinant; tags: N-terminal GST; dsDNA, one strand shown
# T1 sequence: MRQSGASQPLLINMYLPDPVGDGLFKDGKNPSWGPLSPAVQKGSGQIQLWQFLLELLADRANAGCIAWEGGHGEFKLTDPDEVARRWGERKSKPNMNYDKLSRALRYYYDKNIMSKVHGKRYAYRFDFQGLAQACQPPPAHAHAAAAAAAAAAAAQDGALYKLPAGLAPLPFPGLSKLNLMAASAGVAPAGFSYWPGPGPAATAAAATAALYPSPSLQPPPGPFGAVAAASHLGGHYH
# In short: (§1)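 After expression in yeast as GST fusions, human transcription factors were bound to glutathione beads, DNA-barcoded and mixed with a tag-only sample. The pools were incubated with 200 nmole of a 16-mer random double-stranded DNA library in Tris/NaCl/DTT/glycerol buffer (30 min, room temperature), washed and crosslinked with 0.1% formaldehyde. Proximity ligation with BsaI/T4 ligase ran for 1 h at 37 °C, before PCR amplification and sequencing on an Illumina NextSeq500. Binding signal is a hexamer's read frequency for a factor divided by its frequency for the tag-only sample.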
# [2] = target: ETV5 (Homo sapiens, UniProt P41161 1-510); details: protein: recombinant; tags: N-terminal GST; dsDNA, one strand shown
# ETV5, sequence (P41161 whole entry): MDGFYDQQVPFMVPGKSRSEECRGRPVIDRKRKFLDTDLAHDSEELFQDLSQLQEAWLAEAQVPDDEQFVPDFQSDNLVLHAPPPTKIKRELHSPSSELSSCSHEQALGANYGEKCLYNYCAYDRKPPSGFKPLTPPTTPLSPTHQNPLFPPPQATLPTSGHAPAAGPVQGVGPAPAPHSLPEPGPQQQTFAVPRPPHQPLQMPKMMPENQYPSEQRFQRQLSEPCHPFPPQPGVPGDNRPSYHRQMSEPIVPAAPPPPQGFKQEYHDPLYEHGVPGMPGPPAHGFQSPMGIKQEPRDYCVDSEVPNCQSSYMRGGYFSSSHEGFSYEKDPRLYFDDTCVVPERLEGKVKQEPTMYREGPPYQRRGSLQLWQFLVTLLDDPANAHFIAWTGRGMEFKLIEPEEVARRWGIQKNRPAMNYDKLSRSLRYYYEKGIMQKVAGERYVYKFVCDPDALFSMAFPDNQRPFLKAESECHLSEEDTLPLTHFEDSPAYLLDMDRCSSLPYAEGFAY
# In short: as §1
# [3] = target: HSF1 (Homo sapiens, UniProt Q00613 1-529); details: protein: recombinant; tags: N-terminal GST; chain copies: 3; dsDNA, one strand shown
# HSF1, sequence (Q00613 whole entry): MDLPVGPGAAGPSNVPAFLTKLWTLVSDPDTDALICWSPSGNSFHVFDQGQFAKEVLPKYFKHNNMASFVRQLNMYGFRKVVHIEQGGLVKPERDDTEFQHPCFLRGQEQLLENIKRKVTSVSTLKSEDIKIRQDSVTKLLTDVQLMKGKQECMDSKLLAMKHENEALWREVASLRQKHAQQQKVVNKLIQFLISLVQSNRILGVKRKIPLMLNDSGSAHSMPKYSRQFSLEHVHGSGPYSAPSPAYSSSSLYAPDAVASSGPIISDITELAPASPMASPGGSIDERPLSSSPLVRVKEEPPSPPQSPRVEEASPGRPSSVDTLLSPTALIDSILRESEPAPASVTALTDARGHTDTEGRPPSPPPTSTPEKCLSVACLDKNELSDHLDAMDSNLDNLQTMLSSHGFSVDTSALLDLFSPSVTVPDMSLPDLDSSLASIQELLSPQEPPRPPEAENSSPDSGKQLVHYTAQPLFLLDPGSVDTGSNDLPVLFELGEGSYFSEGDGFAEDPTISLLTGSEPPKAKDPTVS
# In short: as §1
# [4] = target: T2, SPIC (Homo sapiens, UniProt Q8N5J4 1-248); details: protein: recombinant; tags: N-terminal GST; dsDNA, one strand shown
# T2 sequence: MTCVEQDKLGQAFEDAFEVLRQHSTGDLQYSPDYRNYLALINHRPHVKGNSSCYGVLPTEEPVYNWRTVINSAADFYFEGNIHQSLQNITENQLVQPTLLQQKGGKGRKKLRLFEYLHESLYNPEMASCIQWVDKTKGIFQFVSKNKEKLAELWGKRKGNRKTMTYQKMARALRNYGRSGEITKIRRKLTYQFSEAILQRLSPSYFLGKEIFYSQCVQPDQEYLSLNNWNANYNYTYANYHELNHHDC
# In short: as §1
# [5] = target: ELF4 (Homo sapiens, UniProt Q99607 1-663); details: protein: recombinant; tags: N-terminal GST; dsDNA, one strand shown
# ELF4, sequence (Q99607 whole entry): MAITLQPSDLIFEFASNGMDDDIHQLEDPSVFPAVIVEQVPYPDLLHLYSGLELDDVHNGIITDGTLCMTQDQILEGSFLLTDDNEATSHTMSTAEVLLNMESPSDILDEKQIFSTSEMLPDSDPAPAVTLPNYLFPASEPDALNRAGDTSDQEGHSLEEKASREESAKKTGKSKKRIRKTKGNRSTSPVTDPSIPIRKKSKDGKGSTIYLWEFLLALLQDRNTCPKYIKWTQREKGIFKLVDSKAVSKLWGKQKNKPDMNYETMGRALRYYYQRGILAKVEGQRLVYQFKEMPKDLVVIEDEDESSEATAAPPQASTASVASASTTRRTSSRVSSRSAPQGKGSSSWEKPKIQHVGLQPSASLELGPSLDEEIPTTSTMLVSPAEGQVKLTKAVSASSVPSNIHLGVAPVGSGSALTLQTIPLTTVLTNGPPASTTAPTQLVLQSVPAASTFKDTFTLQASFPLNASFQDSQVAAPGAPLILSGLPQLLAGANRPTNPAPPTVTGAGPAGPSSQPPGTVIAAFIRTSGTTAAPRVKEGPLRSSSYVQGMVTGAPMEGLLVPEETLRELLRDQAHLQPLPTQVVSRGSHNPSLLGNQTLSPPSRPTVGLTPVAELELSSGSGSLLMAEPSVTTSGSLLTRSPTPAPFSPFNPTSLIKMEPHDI
# In short: as §1
# [6] = target: T3, ELK4 (Homo sapiens, UniProt P28324-2 1-405); details: protein: recombinant; tags: N-terminal GST; dsDNA, one strand shown
# T3 sequence: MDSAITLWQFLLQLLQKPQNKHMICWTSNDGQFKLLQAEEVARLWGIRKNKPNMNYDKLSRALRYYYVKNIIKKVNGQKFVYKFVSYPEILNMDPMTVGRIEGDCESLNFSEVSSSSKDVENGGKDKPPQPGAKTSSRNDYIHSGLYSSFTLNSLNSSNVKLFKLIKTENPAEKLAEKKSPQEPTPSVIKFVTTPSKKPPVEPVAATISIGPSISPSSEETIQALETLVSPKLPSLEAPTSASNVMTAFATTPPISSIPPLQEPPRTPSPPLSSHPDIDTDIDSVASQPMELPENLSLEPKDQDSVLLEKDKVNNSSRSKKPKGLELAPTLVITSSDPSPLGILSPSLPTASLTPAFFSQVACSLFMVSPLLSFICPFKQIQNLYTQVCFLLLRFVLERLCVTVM
# In short: as §1
# [7] = target: T4, ETV2 (Homo sapiens, UniProt O00321 1-342); details: protein: recombinant; tags: N-terminal GST; dsDNA, one strand shown
# T4 sequence: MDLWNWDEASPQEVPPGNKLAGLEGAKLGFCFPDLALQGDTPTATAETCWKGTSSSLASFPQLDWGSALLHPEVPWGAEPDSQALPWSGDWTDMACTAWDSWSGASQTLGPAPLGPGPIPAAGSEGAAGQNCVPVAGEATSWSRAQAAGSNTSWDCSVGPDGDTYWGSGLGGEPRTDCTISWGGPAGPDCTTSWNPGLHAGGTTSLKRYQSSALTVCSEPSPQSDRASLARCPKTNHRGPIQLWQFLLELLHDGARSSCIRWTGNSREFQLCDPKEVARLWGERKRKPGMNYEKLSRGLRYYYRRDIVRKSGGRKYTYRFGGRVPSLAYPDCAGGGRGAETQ
# In short: as §1
# [8] = target: T5, ELF3 (Homo sapiens, UniProt P78545 1-371); details: protein: recombinant; tags: N-terminal GST; dsDNA, one strand shown
# T5 sequence: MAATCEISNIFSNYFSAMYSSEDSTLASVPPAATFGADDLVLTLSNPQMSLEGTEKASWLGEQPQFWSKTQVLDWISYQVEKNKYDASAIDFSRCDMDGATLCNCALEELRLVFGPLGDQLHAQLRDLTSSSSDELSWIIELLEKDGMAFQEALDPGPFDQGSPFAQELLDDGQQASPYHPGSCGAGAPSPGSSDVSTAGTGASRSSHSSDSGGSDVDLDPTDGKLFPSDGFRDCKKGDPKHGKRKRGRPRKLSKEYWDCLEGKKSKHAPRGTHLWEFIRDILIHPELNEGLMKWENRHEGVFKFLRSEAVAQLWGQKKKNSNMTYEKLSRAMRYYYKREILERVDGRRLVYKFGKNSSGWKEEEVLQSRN
# In short: as §1
# [9] = target: CRX (Homo sapiens, UniProt O43186 1-299); details: protein: recombinant; tags: N-terminal GST; dsDNA, one strand shown
# CRX, sequence (O43186 whole entry): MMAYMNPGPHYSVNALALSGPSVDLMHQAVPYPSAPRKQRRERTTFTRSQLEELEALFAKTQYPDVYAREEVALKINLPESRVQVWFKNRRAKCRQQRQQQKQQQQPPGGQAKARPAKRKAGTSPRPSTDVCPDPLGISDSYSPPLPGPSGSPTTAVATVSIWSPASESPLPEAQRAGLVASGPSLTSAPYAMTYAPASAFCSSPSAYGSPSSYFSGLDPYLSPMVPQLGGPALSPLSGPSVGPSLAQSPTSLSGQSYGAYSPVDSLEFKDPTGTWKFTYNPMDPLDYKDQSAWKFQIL
# In short: as §1
# [10] = target: ETV1 (Homo sapiens, UniProt P50549 1-477); details: protein: recombinant; tags: N-terminal GST; dsDNA, one strand shown
# ETV1, sequence (P50549 whole entry): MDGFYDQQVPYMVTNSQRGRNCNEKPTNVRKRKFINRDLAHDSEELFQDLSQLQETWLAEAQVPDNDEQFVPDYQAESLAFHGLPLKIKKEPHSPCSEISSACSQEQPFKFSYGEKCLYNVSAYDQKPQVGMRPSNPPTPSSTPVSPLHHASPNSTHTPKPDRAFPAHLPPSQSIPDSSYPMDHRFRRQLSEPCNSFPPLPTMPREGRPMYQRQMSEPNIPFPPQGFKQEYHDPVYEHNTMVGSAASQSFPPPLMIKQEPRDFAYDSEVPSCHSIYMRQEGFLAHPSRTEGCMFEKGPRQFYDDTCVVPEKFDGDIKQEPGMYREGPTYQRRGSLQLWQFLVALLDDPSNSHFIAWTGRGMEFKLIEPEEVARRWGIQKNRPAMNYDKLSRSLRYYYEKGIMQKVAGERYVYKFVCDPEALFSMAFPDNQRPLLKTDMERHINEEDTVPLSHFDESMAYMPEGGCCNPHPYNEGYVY
# In short: as §1
# [11] = target: T6, ERF (Homo sapiens, UniProt P50548 1-548); details: protein: recombinant; tags: N-terminal GST; dsDNA, one strand shown
# T6 sequence: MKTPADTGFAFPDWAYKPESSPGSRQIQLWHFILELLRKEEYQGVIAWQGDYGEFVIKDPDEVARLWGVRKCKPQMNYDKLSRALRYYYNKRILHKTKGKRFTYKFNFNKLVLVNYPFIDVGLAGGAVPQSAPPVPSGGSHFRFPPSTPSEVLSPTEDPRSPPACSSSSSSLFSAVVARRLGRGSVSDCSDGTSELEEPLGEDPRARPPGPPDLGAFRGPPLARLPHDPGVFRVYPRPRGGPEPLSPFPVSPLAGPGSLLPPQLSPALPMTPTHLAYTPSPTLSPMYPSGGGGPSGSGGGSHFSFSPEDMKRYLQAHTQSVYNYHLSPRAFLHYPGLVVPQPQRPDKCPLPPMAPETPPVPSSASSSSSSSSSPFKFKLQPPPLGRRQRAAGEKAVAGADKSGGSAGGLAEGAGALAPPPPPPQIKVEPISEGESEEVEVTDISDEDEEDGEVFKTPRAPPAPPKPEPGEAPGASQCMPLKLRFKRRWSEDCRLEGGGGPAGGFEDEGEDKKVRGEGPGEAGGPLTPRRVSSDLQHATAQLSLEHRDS
# In short: as §1
# [12] = target: T7, ETV3L (Homo sapiens, UniProt Q6ZN32 1-361); details: protein: recombinant; tags: N-terminal GST; dsDNA, one strand shown
# T7 sequence: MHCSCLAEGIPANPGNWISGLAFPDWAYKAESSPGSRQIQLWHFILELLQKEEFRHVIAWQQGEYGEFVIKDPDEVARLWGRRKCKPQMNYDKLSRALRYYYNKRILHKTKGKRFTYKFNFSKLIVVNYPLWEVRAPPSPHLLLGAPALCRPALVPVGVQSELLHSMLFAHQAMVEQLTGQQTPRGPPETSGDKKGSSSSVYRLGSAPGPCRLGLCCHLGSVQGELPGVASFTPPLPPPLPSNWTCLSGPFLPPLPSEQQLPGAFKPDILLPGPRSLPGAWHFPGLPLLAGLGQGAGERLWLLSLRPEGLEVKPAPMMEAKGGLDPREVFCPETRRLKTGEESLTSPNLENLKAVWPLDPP
# In short: as §1
# [13] = target: T8, ETS2 (Homo sapiens, UniProt P15036 1-469); details: protein: recombinant; tags: N-terminal GST; dsDNA, one strand shown
# T8 sequence: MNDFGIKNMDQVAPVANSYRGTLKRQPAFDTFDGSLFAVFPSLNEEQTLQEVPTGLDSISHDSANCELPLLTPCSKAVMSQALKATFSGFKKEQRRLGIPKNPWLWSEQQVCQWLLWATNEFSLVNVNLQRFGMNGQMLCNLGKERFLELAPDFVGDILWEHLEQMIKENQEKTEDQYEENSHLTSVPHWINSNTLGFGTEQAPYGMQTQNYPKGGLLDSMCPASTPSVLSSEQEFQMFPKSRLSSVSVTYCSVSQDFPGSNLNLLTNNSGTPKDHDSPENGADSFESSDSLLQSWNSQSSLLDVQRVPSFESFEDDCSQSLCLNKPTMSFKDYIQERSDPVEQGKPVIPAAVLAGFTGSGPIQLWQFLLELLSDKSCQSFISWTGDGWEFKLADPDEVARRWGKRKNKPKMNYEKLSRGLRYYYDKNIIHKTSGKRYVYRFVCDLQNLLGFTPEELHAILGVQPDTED
# In short: as §1
# [14] = target: T9, SPDEF (Homo sapiens, UniProt O95238 1-335); details: protein: recombinant; tags: N-terminal GST; dsDNA, one strand shown
# T9 sequence: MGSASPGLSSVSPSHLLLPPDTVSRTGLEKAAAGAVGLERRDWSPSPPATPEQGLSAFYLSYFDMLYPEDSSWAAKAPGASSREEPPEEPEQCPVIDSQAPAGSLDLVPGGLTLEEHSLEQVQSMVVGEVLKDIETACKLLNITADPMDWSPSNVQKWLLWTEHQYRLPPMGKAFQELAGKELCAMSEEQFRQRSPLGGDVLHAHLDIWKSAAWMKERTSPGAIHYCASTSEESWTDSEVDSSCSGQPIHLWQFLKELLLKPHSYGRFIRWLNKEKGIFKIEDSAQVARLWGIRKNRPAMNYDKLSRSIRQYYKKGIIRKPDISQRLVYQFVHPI
# In short: as §1
# [15] = target: T10, ETV7 (Homo sapiens, UniProt Q9Y603 1-341); details: protein: recombinant; tags: N-terminal GST; dsDNA, one strand shown
# T10 sequence: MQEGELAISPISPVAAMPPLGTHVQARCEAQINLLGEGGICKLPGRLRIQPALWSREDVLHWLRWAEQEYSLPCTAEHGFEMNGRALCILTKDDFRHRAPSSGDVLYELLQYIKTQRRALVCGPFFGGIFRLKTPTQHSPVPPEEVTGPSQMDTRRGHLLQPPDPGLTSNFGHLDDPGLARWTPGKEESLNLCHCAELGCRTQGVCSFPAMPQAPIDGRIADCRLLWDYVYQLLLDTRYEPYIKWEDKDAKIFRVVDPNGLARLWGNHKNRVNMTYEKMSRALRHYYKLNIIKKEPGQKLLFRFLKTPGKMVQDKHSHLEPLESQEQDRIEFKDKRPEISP
# In short: as §1
# [16] = target: T11, ELF5 (Homo sapiens, UniProt Q9UKW6-2 1-255); details: protein: recombinant; tags: N-terminal GST; dsDNA, one strand shown
# T11 sequence: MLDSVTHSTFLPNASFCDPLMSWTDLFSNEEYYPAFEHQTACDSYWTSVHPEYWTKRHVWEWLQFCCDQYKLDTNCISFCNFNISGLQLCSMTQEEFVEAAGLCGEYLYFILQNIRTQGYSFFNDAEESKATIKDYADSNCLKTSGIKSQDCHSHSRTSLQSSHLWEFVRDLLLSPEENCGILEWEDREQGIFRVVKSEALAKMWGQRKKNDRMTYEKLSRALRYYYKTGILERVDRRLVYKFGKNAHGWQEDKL
# In short: as §1
# [17] = target: T12, ETV3 (Homo sapiens, UniProt P41162-2 1-143); details: protein: recombinant; tags: N-terminal GST; dsDNA, one strand shown
# T12 sequence: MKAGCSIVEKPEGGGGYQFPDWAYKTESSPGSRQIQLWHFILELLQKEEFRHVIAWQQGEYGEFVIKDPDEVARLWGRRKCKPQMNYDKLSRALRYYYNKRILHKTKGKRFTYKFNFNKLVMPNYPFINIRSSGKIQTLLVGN
# In short: as §1
# [18] = target: ETV6 (Homo sapiens, UniProt P41212 1-452); details: protein: recombinant; tags: N-terminal GST; dsDNA, one strand shown
# ETV6, sequence (P41212 whole entry): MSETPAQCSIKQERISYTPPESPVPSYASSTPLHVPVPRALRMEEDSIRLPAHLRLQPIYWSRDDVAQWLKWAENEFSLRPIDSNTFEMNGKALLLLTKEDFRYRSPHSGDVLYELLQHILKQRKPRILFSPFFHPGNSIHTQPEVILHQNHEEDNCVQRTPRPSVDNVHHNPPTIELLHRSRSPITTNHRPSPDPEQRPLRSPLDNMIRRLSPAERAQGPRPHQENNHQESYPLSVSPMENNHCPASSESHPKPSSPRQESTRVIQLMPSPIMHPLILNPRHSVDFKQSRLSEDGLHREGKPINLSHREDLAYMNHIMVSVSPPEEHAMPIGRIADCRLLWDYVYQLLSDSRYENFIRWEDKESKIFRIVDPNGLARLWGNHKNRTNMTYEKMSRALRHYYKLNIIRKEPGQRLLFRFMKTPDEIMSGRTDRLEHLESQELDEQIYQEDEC
# In short: as §1
sequence,measurement,setting,value
TCTCAC,binding signal,[1],"1.47 fold enrichment (6-mer frequency, TF over GST control)"
same,binding signal,[2],"1.34 fold enrichment (6-mer frequency, TF over GST control)"
same,binding signal,[3],"1.3 fold enrichment (6-mer frequency, TF over GST control)"
same,binding signal,[4],"1.55 fold enrichment (6-mer frequency, TF over GST control)"
same,binding signal,[5],"1.37 fold enrichment (6-mer frequency, TF over GST control)"
same,binding signal,[6],"1.35 fold enrichment (6-mer frequency, TF over GST control)"
same,binding signal,[7],"1.18 fold enrichment (6-mer frequency, TF over GST control)"
same,binding signal,[8],"1.42 fold enrichment (6-mer frequency, TF over GST control)"
same,binding signal,[9],"1.33 fold enrichment (6-mer frequency, TF over GST control)"
same,binding signal,[10],"1.3 fold enrichment (6-mer frequency, TF over GST control)"
same,binding signal,[11],"1.44 fold enrichment (6-mer frequency, TF over GST control)"
same,binding signal,[12],"1.33 fold enrichment (6-mer frequency, TF over GST control)"
same,binding signal,[13],"1.35 fold enrichment (6-mer frequency, TF over GST control)"
same,binding signal,[14],"1.23 fold enrichment (6-mer frequency, TF over GST control)"
same,binding signal,[15],"1.24 fold enrichment (6-mer frequency, TF over GST control)"
same,binding signal,[16],"1.37 fold enrichment (6-mer frequency, TF over GST control)"
same,binding signal,[17],"1.34 fold enrichment (6-mer frequency, TF over GST control)"
same,binding signal,[18],"1.32 fold enrichment (6-mer frequency, TF over GST control)"
